PubChem BioAssay AID1345085 (National Center for Advancing Translational Sciences (NCATS), 2018)
Inconclusive results are not listed. A number with no mark means an inactive call. Active and inactive are the calls of the source. Calls follow the shape of the dose curve; as a rule, active = well fitted cell-killing curve with a large enough effect; inconclusive = small, poorly fitted or top-dose-only effect, or effect the other way; inactive = no such curve, though single readings can be large or run the other way.

Tested on: HeLa
Assay: Confirmatory qHTS for gynecologic anti-cancer compounds from libraries of approved drugs and bioactive compounds; also: nearly all actives have a fitted effect of over 55% in size
Conditions: gynecologic cancer cell panel viability, ATPlite luminescence, 48 h; series mostly up to 57.6 µM; activity change, negative = viability loss: at the top concentration
In short: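 ATP-based luminescent viability (ATPlite) after 48 h drug treatment at 37 °C, 5% CO2, across 57.5 uM–0.977 nM in 1:3 steps. Cells seeded at 1,000 per well 16 h beforehand; IC50 values computed, HEK 293T as selectivity control.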
% is scaled to controls: 0 for no effect and ±100 for the full control effect; potency is read from the fitted curve at half-maximal effect.

| Structure (SMILES) | Potency | activity change, negative = viability loss [%] |
| --- | --- | --- |
| COc1cc(N2CCC(N)CC2)ccc1Nc1ncc(Cl)c(-c2c[nH]c3ccccc23)n1 | 0.544 µM (active) | – |
| CC(C)C[C@H](NC(=O)[C@H](CCc1ccccc1)NC(=O)CN1CCOCC1)C(=O)N[C@@H](Cc1ccccc1)C(=O)N[C@@H](CC(C)C)C(=O)[C@@]1(C)CO1 | 10.9 µM (active) | – |
| C#C[C@]1(O)CC[C@H]2[C@@H]3CCC4=CC(=O)CC[C@@H]4[C@H]3CC[C@@]21CC | 3.85 µM (active) | – |
| CCN[C@H]1C[C@H](C)S(=O)(=O)c2sc(S(N)(=O)=O)cc21 | – | -6.16 |
| CC[C@@]1(O)C(=O)OCc2c1cc1n(c2=O)Cc2cc3cc(O)ccc3nc2-1 | 0.968 µM (active) | – |
| CCc1nc(C(N)=O)c(Nc2ccc(N3CCC(N4CCN(C)CC4)CC3)c(OC)c2)nc1NC1CCOCC1 | 3 µM (active) | – |
| Nc1ccc(-c2ccc3ncc4ccc(=O)n(-c5cccc(C(F)(F)F)c5)c4c3c2)cn1 | 0.385 µM (active) | – |
| Cn1cnc2c(F)c(Nc3ccc(Br)cc3F)c(C(=O)NOCCO)cc21 | – | -17.7 |
| COC(C(=O)N1Cc2[nH]nc(NC(=O)c3ccc(N4CCN(C)CC4)cc3)c2C1)c1ccccc1 (configuration not stated) | 0.243 µM (active) | – |
| COc1cc2nccc(Oc3ccc(NC(=O)Nc4cc(C)on4)c(Cl)c3)c2cc1OC | 15.3 µM (active) | – |
| CN1C2CCC1CC(OC(=O)[C@H](CO)c1ccccc1)C2 (some centres not stated) | – | 23.4 |
| Cc1cnc(Nc2ccc(F)cc2Cl)nc1-c1c[nH]c(C(=O)NC(CO)c2cccc(Cl)c2)c1 (configuration not stated) | 9.68 µM (active) | – |
| CCOc1cc2ncc(C#N)c(Nc3ccc(F)c(Cl)c3)c2cc1NC(=O)/C=C/CN(C)C | 24.3 µM (active) | – |
| Cc1cc(SCc2sc(-c3ccc(C(F)(F)F)cc3)nc2C)ccc1OCC(=O)O | – | -8.44 |
| S=c1nc[nH]c2nc[nH]c12 | 3.43 µM (active) | – |
| O=c1[nH]c(=O)n([C@H]2C[C@H](O)[C@@H](CO)O2)cc1F | 2.43 µM (active) | – |
| CNC1CCC(N(Cc2cccc(-c3ccncc3)c2)C(=O)c2sc3ccccc3c2Cl)CC1 (configuration not stated) | 27.3 µM (active) | – |
| CN(Cc1cnc2nc(N)nc(N)c2n1)c1ccc(C(=O)N[C@@H](CCC(=O)O)C(=O)O)cc1 | – | 28.4 |
| CC[C@@]1(O)C(=O)OCc2c1cc1n(c2=O)Cc2c-1nc1ccccc1c2/C=N/OC(C)(C)C | 7.69 µM (active) | – |
| CN(C)CCC(CSc1ccccc1)Nc1ccc(S(=O)(=O)NC(=O)c2ccc(N3CCN(Cc4ccccc4-c4ccc(Cl)cc4)CC3)cc2)cc1[N+](=O)[O-] (configuration not stated) | 19.3 µM (active) | – |
| C[C@]12CCC(=O)C=C1[C@@H]1C[C@@H]1[C@H]1[C@@H]3[C@@H]4C[C@@H]4[C@@]4(CCC(=O)O4)[C@@]3(C)CC[C@@H]12 | 4.85 µM (active) | – |
| CCCCc1oc2ccc(NS(C)(=O)=O)cc2c1C(=O)c1ccc(OCCCN(CCCC)CCCC)cc1 | 24.3 µM (active) | – |
| CNC(=O)c1nn(C)c2c1C(C)(C)Cc1cnc(Nc3ccc(N4CCN(C)CC4)cc3)nc1-2 | 1.53 µM (active) | – |
| CC(=O)Nc1cccc(-n2c(=O)n(C3CC3)c(=O)c3c(Nc4ccc(I)cc4F)n(C)c(=O)c(C)c32)c1 | – | -19.4 |
| Cc1ccc(C(N)=O)cc1Nc1nccc(-c2cn(C(C)C)c3cnccc23)n1 | 7.69 µM (active) | – |
| CN(C[C@@H]1COCCO1)S(=O)(=O)Nc1ccc2ccc3ncc(-c4cnn(C)c4)cc3c(=O)c2c1 | 5.44 µM (active) | – |
| CCC1=CC2CN(C1)Cc1c([nH]c3ccccc13)[C@@](C(=O)OC)(c1cc3c(cc1OC)N(C)[C@H]1[C@@](O)(C(=O)OC)[C@H](OC(C)=O)[C@]4(CC)C=CCN5CC[C@]31[C@@H]54)C2 (some centres not stated) | 0.0943 µM (active) | – |
